Calls of active or inactive are those of the source. No rule for the calls is given here.

For the assay, the target named is Proto-oncogene tyrosine-protein kinase Src (Homo sapiens) (UniProt P12931). The assay can be described thus: SRC kinase inhibition relative to ABL, profiling panel, biochemical, recombinant kinase panel (AID 1224917). The note with it: 33P substrate incorporation, stronger effect = higher value.
Sequence of Proto-oncogene tyrosine-protein kinase Src (Homo sapiens) (P12931 whole entry, looked up): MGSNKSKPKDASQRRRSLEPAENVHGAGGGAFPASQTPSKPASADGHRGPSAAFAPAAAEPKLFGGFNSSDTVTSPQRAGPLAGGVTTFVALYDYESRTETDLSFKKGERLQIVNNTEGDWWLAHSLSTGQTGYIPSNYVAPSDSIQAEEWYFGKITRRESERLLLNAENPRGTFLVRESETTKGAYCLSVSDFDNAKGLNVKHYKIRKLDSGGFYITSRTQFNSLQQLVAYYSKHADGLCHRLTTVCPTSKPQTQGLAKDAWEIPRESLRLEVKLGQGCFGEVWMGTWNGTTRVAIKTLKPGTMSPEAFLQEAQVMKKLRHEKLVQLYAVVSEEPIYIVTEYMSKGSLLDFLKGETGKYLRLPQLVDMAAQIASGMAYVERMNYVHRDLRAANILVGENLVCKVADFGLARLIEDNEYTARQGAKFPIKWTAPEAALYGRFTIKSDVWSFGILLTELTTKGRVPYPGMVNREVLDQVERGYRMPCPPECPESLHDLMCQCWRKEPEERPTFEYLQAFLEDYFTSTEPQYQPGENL

Consider `COc1cc(-c2nn(CCN3CCC(N(C)C)CC3)c3ncnc(N)c23)ccc1NC(=O)OC(C)(C)C`, for which the selectivity fold (ABL/SRC IC50) was > 950 (active).

For the origin of these results see PubChem BioAssay AID1224917.
